Structures are written as SMILES. In all, about 350,000 compounds went through this assay and about 7,000 (2%) were called active. Many of the other results were omitted from the sample, so actives are more common in it than they were. Unmarked numbers belong to inactive results. No stated cut-off is given here; in the data, active means activation above about 40%; inconclusive means no clear call, values can overlap the other calls; inactive means below that.

This assay in a line: Bmi1 luciferase reporter increase in mESCs, primary screen, esBAF inhibitor project, mouse ES cells, Bmi1 luciferase knock-in, single point (AID 602393).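 Further: 0% = median of the plate's neutral control wells and 100% = double that signal; a rise in the Bmi1 reporter signal indicates esBAF inhibition.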 Conditions: 24 h, at 12.5 µM, active compounds read high, 100% = twice the neutral-well signal. A general note: In a reporter assay the amount or activity of a reporter protein is the signal.
On to `CC1(C(=O)Nc2cccc(Oc3ccccc3)c2)CCN1Cc1ccccc1Cl` (stereo unspecified), for which the reporter increase was -0.493%. Under `C[C@H](CO)N1C[C@H](C)[C@H](CN(C)Cc2ccncc2)Oc2ccc(NC(=O)C3CCCCC3)cc2CC1=O` stands 4.88%. As for `Cc1c(C(=O)NCC2CCCO2)sc2nc(-c3ccccc3)cn12` (stereo unspecified), the reporter increase is 63.8% (active). `CCOc1ccc(Nc2oc(Cc3ccccc3)nc2C#N)cc1`: the reporter increase is 52% (active). For `Nc1cc(N)nc(SCc2cccc(F)c2)n1`, the reporter increase is 65% (active). Take `CN(C)C(=O)C[C@@H]1CC[C@@H](NS(=O)(=O)c2ccccc2)[C@H](CO)O1`: the reporter increase is -9.26%. On to `CCn1nccc1C(=O)Nc1ccc(Cl)c(Cl)c1`, for which the reporter increase was 61.9% (active). The value for `CCC(=O)N1C[C@H](C)[C@H](OC)CN(C)C(=O)c2ccc(NC(=O)Nc3ccc(Cl)cc3)cc2OC[C@H]1C` was 4.13%; that for `CN(C)c1cc[n+](Cc2ccccc2)cc1` was 12.9%; that for `CCCCOC(=O)c1[nH]c(C)c(C(=O)OC)c1C` was 78.5% (active). Take `CNC[C@@H]1Oc2cc(-c3ccccc3OC)ccc2S(=O)(=O)N([C@H](C)CO)C[C@H]1C`: the reporter increase was -6.68%.

In the case of `CCOc1ccc2[nH]c(=S)sc2c1`, the reporter increase was 27.8%. On to `COc1ccc(C(=O)OCC(=O)Nc2cc(C)on2)cc1F`, for which the reporter increase is 0.512%. `C=CCN1C(=O)C(Cc2cccc(Cl)c2)S/C1=N/N=C/c1ccco1` (stereo unspecified): the reporter increase was -2.3%. For `COc1ccc(C2=NN(C(C)=O)C(c3ccccc3)C2)cc1` (stereo unspecified), the reporter increase is 53.9% (active). The value for `COCC(=O)N1C[C@@H]2[C@H](c3ccccc31)[C@@H](CO)N2C(=O)C1CC1` was -6.95%; that for `CO[C@H]1CN(C)C(=O)c2cc(NC(=O)C3CC3)ccc2OC[C@H](C)N(CC2CCCC2)C[C@@H]1C` was -2.34%. Consider `CCC(=O)Nc1ccc2c(c1)C(=O)N(C)C[C@H](OC)[C@H](C)CN(C(=O)C1CCC1)[C@@H](C)CO2`, for which the reporter increase is -5.69%. As for `C/C=C/c1cnc2c(c1)C(=O)N([C@H](C)CO)C[C@@H](C)[C@H](CN(C)Cc1cccc(C(=O)O)c1)O2`, the reporter increase was -4.01%. On to `COCc1nc2ccccc2n1Cc1ccccc1Br`, for which the reporter increase was -3.15%. For the compound `Cc1ccc(C(=O)NC(=S)Nc2ccc(N3CCOCC3)cc2)cc1`, the reporter increase was 5.69%.

For `COc1ccc(/C=C/C(=O)c2c(O)cc(OC)cc2OC)cc1`, the reporter increase was 46.9% (active).

Regarding `O=C(NC1CCCCC1)N[C@H]1CC[C@H](CCNS(=O)(=O)c2ccc(F)cc2)O[C@H]1CO`, the reporter increase is 12.9%. The value for `O=C(NNC(=O)c1ccco1)Nc1ccccc1` was 0.317%. In the case of `COc1ccc(/C=N/Nc2nc3ccccc3c(=O)[nH]2)cc1`, the reporter increase is 45.1% (active). For `COc1ccc(Nc2ncnc3sc(C)cc23)cc1`, the reporter increase was 66.1% (active). As to `COc1cccc(NC(=O)Nc2ccc(F)cc2)c1`, the reporter increase is 47.9% (active). Under `O=C(C[C@H]1CC[C@@H](NC(=O)c2ccccc2)[C@@H](CO)O1)NCc1ccncn1` stands -3.6%; under `C[C@@H]1CN([C@H](C)CO)C(=O)c2cc(-c3ccncc3)cnc2O[C@H]1CN(C)C`, 2.47%; under `CCCNC(=O)C[C@H]1CC[C@H]2[C@@H](COc3ccc(NC(=O)Nc4c(C)noc4C)cc3C(=O)N2C)O1`, -1.98%.

With `CO[C@@H]1CN(C)C(=O)c2cc(NC(=O)c3ccc(F)cc3)ccc2OC[C@H](C)NC[C@@H]1C`, the reporter increase was 2.56%. Consider `COC(=O)c1ccc(CSc2nc3cc(Cl)ccc3o2)cc1`, for which the reporter increase is -4.19%.

As for `COCC#Cc1cnc2c(c1)C(=O)N([C@@H](C)CO)C[C@@H](C)[C@H](CN(C)C(=O)c1cnccn1)O2`, the reporter increase was 3.45%.

As to `CCCNC(=O)[C@H]1[C@H](CO)[C@H]2Cn3c(ccc(C4=CCCC4)c3=O)[C@H]2N1C(=O)CC`, the reporter increase is -0.965%. Take `O=C(Nc1cccc(F)c1)NC1CCCc2ccccc21` (stereo unspecified): the reporter increase is -6.65%. `CC(=O)Nc1ccc(/C=N/NC(=O)c2cccs2)cc1`: the reporter increase was 48.3% (active). The value for `C[C@@H]1CCCCO[C@H](CN(C)C(=O)CCCN(C)C)[C@H](C)CN([C@@H](C)CO)C(=O)c2cc(NS(=O)(=O)c3ccc(Cl)cc3)ccc2O1` was 2.25%. Regarding `CCC(=O)N1CCCCN2[C@H](C1)[C@@H](c1ccc(C#CCOC)cc1)[C@@H]2CO`, the reporter increase is 3.27%. The value for `COC(=O)C[C@H]1CC[C@H](NC(=O)c2ccccc2)[C@@H](CO)O1` was -1.98%; that for `O=S(=O)(Nc1ccc2nc(-c3ccco3)[nH]c2c1)c1ccccc1` was 60.3% (active).

As for `O=C(Nc1ccc2c(c1)OCO2)N[C@@H]1CC[C@H](CC(=O)N2CCN(c3ccccc3)CC2)O[C@@H]1CO`, the reporter increase is -0.613%. Turning to `COc1ccc(-c2ccc([C@@H]3[C@@H](CO)N4CCCCN(C(=O)NC(C)C)C[C@H]34)cc2)cc1`, the reporter increase was -0.595%. Turning to `O=C(CCCOc1ccccc1)NNC(=O)c1ccc(Cl)cc1`, the reporter increase is -5.87%. Consider `O=C(NCc1ccccc1)c1cccc(NC(=O)C2CCCCC2)c1`, for which the reporter increase is -4.78%. On to `Cc1nn(Cc2ccc(Cl)c(Cl)c2)c(C)c1NC(=O)c1cc(C2CC2)on1`, for which the reporter increase is 7.59%. With `Cc1ccc(NC(=S)Nc2ccc(F)cc2)cc1`, the reporter increase was 9.65%. With `C[C@H](CO)N1C[C@H](C)[C@@H](CN(C)Cc2ccccc2)OCCCC[C@H](C)Oc2ccc(NC(=O)Cc3ccccc3)cc2C1=O`, the reporter increase was 1.95%. As to `O=C(C[C@H]1C=C[C@@H](NC(=O)c2cnccn2)[C@H](CO)O1)NCc1ccccc1F`, the reporter increase was -1.5%. Regarding `C=CCNC(=O)c1ccc2c3n(nc2c1)-c1ccc(C)cc1CO3`, the reporter increase is 56.5% (active). Turning to `CCC(=O)N(C)C[C@H]1Oc2cc(C#CC3CC3)ccc2S(=O)(=O)N([C@@H](C)CO)C[C@@H]1C`, the reporter increase was -1.51%. For the compound `Cc1ccccc1-c1nnn(CC(=O)c2ccc(S(=O)(=O)N3CCCC3)cc2)n1`, the reporter increase is 5.35%. Regarding `COc1cccc(-c2cnc3c(c2)C(=O)N([C@H](C)CO)C[C@H](C)[C@H](CN(C)C(=O)NC(C)C)O3)c1`, the reporter increase is -3.06%. Turning to `CCOc1ccc(C(=O)Nc2ccc(CN3CCOCC3)cc2)cc1Cl`, the reporter increase is 9.32%.

Take `O=C(CN1CCOCC1)Nc1ccc(NC(=O)CN2CCOCC2)c(Cl)c1`: the reporter increase is 3.57%. On to `CCn1nccc1C(=O)Nc1ccc(S(=O)(=O)NC23CC4CC(CC(C4)C2)C3)cc1`, for which the reporter increase is 14.5%.

For `CCc1ccc(NC(=O)Cn2nnc(C(=O)NCc3ccc4c(c3)OCO4)c2N)cc1`, the reporter increase is -0.239%. For `CCOc1ccc(/C=C(/C#N)c2nnc(N3CCOCC3)n2-c2ccccc2)cc1OC`, the reporter increase is 2.69%. In the case of `C[C@@H](O)C#Cc1ccc([C@H]2[C@H](CO)N3CCCCN(C(=O)c4ccc5c(c4)OCO5)C[C@@H]23)cc1`, the reporter increase is -3.75%. With `CCCOc1cccc(C(=O)Nc2nnn(CCC)n2)c1`, the reporter increase was 52.7% (active). `C[C@@H]1CN([C@@H](C)CO)C(=O)Cc2cc(NC(=O)C3CCCCC3)ccc2O[C@H]1CN(C)C(=O)Nc1ccccc1`: the reporter increase was 0.449%. For the compound `COc1ccc(CNC(=O)C[C@H]2C[C@H]3c4cc(NS(C)(=O)=O)ccc4O[C@H]3[C@@H](CO)O2)cc1`, the reporter increase was -3.21%. Consider `COc1ccc([C@H]2CC(=O)C=C(c3ccc(C)cc3)C2)cc1`, for which the reporter increase was 8.3%.

Consider `O=C(NCCc1c[nH]c2ccccc12)c1cccc(Br)c1`, for which the reporter increase is 11.6%. Under `C[C@@H]1CN([C@H](C)CO)S(=O)(=O)c2ccc(-c3cncnc3)cc2O[C@@H]1CN(C)Cc1ccccn1` stands -3.4%. Regarding `CC(C)(C)n1nc2c(c1NC(=O)c1cc3ccccc3o1)CSC2`, the reporter increase was -2.69%.

In the case of `O=C(Cc1ccncc1)N[C@H]1CC[C@H](CCn2cc(-c3ccccc3F)nn2)O[C@@H]1CO`, the reporter increase was 12.7%. The value for `COc1ccccc1S(=O)(=O)N[C@@H]1CC[C@@H](CCNC(=O)C2CCCCC2)O[C@@H]1CO` was -1.9%. Under `CCCC(=O)Nc1ccc2c(c1)C(=O)N(C)C[C@@H](OC)[C@@H](C)CN(C(=O)CC)[C@H](C)CO2` stands -1.94%; under `Cc1cccc(CSc2ccc(-c3cccs3)nn2)c1`, 50.5% (active); under `N#CCSc1nc(-c2ccccc2)nc2ccc(F)cc12`, -3.61%. Consider `CCOc1cc2ccccc2cc1C(=O)Nc1ccccn1`, for which the reporter increase was 18.4%. For `CCCN(CC1CC1)C(=S)NC(=O)c1ccccc1Br`, the reporter increase is -4.35%. Turning to `O=C(C[C@@H]1C=C[C@@H](NC(=O)c2cccnc2)[C@H](CO)O1)NCCN1CCCCC1`, the reporter increase was -3.44%. Turning to `COCC#Cc1cnc2c(c1)C(=O)N([C@H](C)CO)C[C@@H](C)[C@@H](CN(C)C(=O)Nc1cccc(F)c1)O2`, the reporter increase is -0.578%. For `CCOC(=O)c1cc(-c2sc(NC(=O)c3ccccc3)nc2C)n(CCO)n1`, the reporter increase is 12.3%.

As for `CO[C@@H]1CN(C)C(=O)c2cc(NC(=O)c3ccccc3F)ccc2OC[C@@H](C)N(CC2CC2)C[C@H]1C`, the reporter increase is 1.73%.

`O=C(Cc1ccccn1)c1ccc(O)cc1O`: the reporter increase was 7.66%.

With `O=C(C[C@@H]1CC[C@@H](NC(=O)C2CCOCC2)[C@H](CO)O1)Nc1ccc(-c2ccccc2)cc1`, the reporter increase was 8.43%. Consider `COc1ccccc1S(=O)(=O)N[C@@H]1C=C[C@H](CC(=O)N2CCOCC2)O[C@@H]1CO`, for which the reporter increase is -2.3%.

For `Cc1cc(NC(=O)c2ccc(F)cc2)ccc1NC(=O)c1ccco1`, the reporter increase is -3.11%. With `Cc1ccc(C(=O)NC(=S)Nc2ccccc2C)cc1`, the reporter increase was 69.2% (active).

The record behind these values is PubChem BioAssay AID602393 (Broad Institute, 2012).
